Measurements published in PubChem BioAssay (EPA / NIEHS).
Calls of active or inactive are those of the source. How the source made its calls: active means hit-call score of the fitted dose curve at least 0.9, where 1 is the maximum; inactive means score below 0.9.

Experiments:
Conditions in all cases: mRNA level, 48 h; actives raise or lower the signal
[1] = read-out: Early growth response protein 1 (EGR1) transcription factor, EGR1 (gene 1958); assay: LTEA_HepaRG_EGR1: Life Technologies and Expression Analysis (LTEA) Assay for Early growth response protein 1 (EGR1) transcription factor using HepaRG (AID 2283490)
In short: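 EGR1 expression change in human HepaRG after 48 h chemical exposure, assessed by housekeeping-normalized qRT-PCR; concentration-response up to 100 uM, fitted in both directions against DMSO controls.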

[2] = read-out: Ezrin (EZR), EZR (gene 7430); assay: LTEA_HepaRG_EZR: Life Technologies and Expression Analysis (LTEA) Assay for Ezrin (EZR) using HepaRG (AID 2283491)
In short: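 EZR transcript levels came from Fluidigm qRT-PCR and were normalized to three housekeeping genes after 48 h chemical exposure of HepaRG cells. Dosing used an 8-point half-log series with a 100 uM top concentration in 0.5% DMSO, tested in duplicate; both directions were fitted versus vehicle.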

[3] = read-out: Cytochrome P450 3A7 (Homo sapiens) (UniProt P24462); assay: LTEA_HepaRG_CYP3A7: Life Technologies and Expression Analysis (LTEA) Assay for CYP3A7 using HepaRG (AID 2283492)
In short: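 HepaRG cells plated 48 h, then dosed in serum-free induction medium for 48 h at 8 concentrations (top 100 uM, half-log steps, 0.5% DMSO). CYP3A7 mRNA by qRT-PCR, normalised to ACTB/GAPDH/POLR2A; bidirectional fit versus DMSO.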

CYP3A5 (gene 1577) = assay: LTEA_HepaRG_CYP3A5: Life Technologies and Expression Analysis (LTEA) Assay for CYP3A5 using HepaRG (AID 2283493)
In short: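 Readout was CYP3A5 mRNA by qRT-PCR. HepaRG cultures were exposed for 48 h in serum-free induction medium to chemicals at up to 100 uM, and responses were fitted in both directions relative to DMSO vehicle.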

[4] = read-out: Fatty Acid-Binding Protein 1 (FABP1), FABP1 (gene 2168); assay: LTEA_HepaRG_FABP1: Life Technologies and Expression Analysis (LTEA) Assay for Fatty Acid-Binding Protein 1 (FABP1) using HepaRG (AID 2283494)
In short: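 Values reflect bidirectional concentration-response fitting of FABP1 mRNA change against 0.5% DMSO controls. Human HepaRG cultures received eight half-log doses (top 100 uM) for 48 h; expression quantified by TaqMan qRT-PCR with housekeeping-gene normalization.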

[5] = read-out: Cytochrome P450 4A22 (Homo sapiens) (UniProt Q5TCH4); assay: LTEA_HepaRG_CYP4A22: Life Technologies and Expression Analysis (LTEA) Assay for Cytochrome P450 4A22 (CYP4A22) using HepaRG (AID 2283495)
In short: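 qRT-PCR of CYP4A22 mRNA (Fluidigm TaqMan, normalized to three housekeeping genes) after 48 h chemical exposure of HepaRG cells; 8-point half-log series, top 100 uM, 0.5% DMSO vehicle. Bidirectional curve fitting vs DMSO baseline.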

[6] = read-out: Cytochrome P450 7A1 (Homo sapiens) (UniProt P22680); assay: LTEA_HepaRG_CYP7A1: Life Technologies and Expression Analysis (LTEA) Assay for Cytochrome P450 7A1 (CYP7A1) using HepaRG (AID 2283496)
In short: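 Using 0.5% DMSO as vehicle and baseline, chemicals were tested in duplicate over an 8-point range from 100 uM on HepaRG cells for 48 h; qRT-PCR signals were normalised to ACTB, GAPDH and POLR2A.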

[7] = read-out: Glutathione S-Transferase (GSTA2), GSTA2 (gene 2939); assay: LTEA_HepaRG_GSTA2: Life Technologies and Expression Analysis (LTEA) Assay for Glutathione S-Transferase (GSTA2) using HepaRG (AID 2283497)
In short: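 Oxidative-stress marker GSTA2 is quantified by TaqMan qRT-PCR in HepaRG cultures treated 48 h across an eight-point range to 100 uM. Expression is normalized to endogenous controls and compared with 0.5% DMSO vehicle.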

[8] = read-out: Glutamate-cysteine ligase catalytic (GCLC), GCLC (gene 2729); assay: LTEA_HepaRG_GCLC: Life Technologies and Expression Analysis (LTEA) Assay for Glutamate-cysteine ligase catalytic (GCLC) using HepaRG (AID 2283498)
Method: LTEA_HepaRG is a cell based, multiplexed-readout assay that uses HepaRG, a human liver cell line, with measurements taken at 48 hours after chemical dosing on a 96-well plate.LTEA_HepaRG_GCLC is one of 102 assay component(s) measured in the LTEA HepaRG cell culture assay. It is a marker of Oxidative Stress.Data from the assay component LTEA_HepaRG_GCLC was analyzed into 1 endpoint. This assay endpoint, LTEA_HepaRG_GCLC, was analyzed with bidirectional fitting relative to DMSO as the negative control and baseline of activity. Using a type of inducible reporter, measures of mRNA induction for gain or loss-of-signal activity can be used to understand regulation of transcription factor activity. To generalize the intended target to other relatable targets, this assay endpoint is annotated to the ligase intended target family, where the subfamily is C-N ligase.
A total of 1060 chemcials from the ToxCast library were tested in eight-point concentration-response experiments. Cell culture and cytotoxicity assays were conducted at Thermo Fisher Scientific's Custom Services facility (Madison, WI). […] Fluidigm's 96.96 Dynamic ArrayTM (Fluidigm, Amsterdam, the Netherlands) technology was used for gene expression analyses by quantitative reverse transcription polymerase chain reaction (qRT-PCR, performed by Quintiles/Expression Analysis, Durham, NC)89. […]

[9] = read-out: growth arrest and DNA damage 45 (GADD45G), GADD45G (gene 10912); assay: LTEA_HepaRG_GADD45G: Life Technologies and Expression Analysis (LTEA) Assay for growth arrest and DNA damage 45 (GADD45G) using HepaRG (AID 2283499)
In short: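 Differentiated human HepaRG cells in serum-free induction medium were exposed for 48 h to 8 half-log concentrations up to 100 uM in 0.5% DMSO, in duplicate. GADD45G mRNA was measured by TaqMan qRT-PCR, normalised to ACTB, GAPDH and POLR2A, and fitted bidirectionally against DMSO.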

Measured: outcome

Sequence of Cytochrome P450 3A7 (Homo sapiens) (P24462 whole entry, looked up): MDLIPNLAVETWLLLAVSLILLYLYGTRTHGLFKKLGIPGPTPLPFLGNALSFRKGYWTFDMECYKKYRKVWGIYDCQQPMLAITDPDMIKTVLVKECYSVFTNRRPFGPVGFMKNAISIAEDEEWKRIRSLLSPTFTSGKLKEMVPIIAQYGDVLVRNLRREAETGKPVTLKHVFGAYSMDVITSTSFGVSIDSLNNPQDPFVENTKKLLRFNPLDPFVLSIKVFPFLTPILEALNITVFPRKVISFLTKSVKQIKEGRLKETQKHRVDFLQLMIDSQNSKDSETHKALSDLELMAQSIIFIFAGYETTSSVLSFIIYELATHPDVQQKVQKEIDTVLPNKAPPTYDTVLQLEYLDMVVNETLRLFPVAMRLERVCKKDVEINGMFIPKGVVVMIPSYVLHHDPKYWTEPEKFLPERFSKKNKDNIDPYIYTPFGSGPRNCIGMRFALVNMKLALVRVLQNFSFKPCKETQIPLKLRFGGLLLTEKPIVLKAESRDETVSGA

CS(=O)(=O)OCCCCOS(C)(=O)=O
inactive: [1] | [2] | [3] | CYP3A5 (gene 1577) | [4] | [5] | [6] | [7] | [8] | [9]
